In publication PMC6792352, “Limited Chemical Structural Diversity Found to Modulate Thyroid Hormone Receptor in the Tox21 Chemical Library” (Environmental Health Perspectives, 2019):
Structures can show the parent of a compound that is named as a salt.

test system: thyroid hormone receptor (endogenous TRα and TRβ); parameters: species or system GH3-TRE-Luc (rat pituitary); GH3-TRE-Luc luciferase reporter, antagonist mode against 1 nM T3, loss of signal, qHTS; settings: read-out: Average AC50 (uM) GH3-TRE-Antag; 24 h; antagonist

Question: Cc1ncc2n1-c1ccc(Cl)cc1C(c1ccccc1F)=NC2 [Midazolam hydrochloride] was tested. Which AC50 did it give?
Answer: 32.8 µM

Question: How did the AC50 turn out when CN1C(=O)C(O)N=C(c2ccccc2)c2cc(Cl)ccc21 (stereo not shown) [Temazepam] was run?
Answer: > 50 µM

Question: For O=c1oc2ccccc2c(O)c1C(CC(O)c1ccc(-c2ccc(Br)cc2)cc1)c1ccccc1 (stereo not shown) [Bromadiolone], which AC50 is on record?
Answer: 44.3 µM

Question: Which AC50 does the source give for CCc1cc(OC)c(C[C@@H](C)N)cc1OC [(-)-2,5-Dimethoxy-4-ethylamphetamine hydrochloride] here?
Answer: 71.2 µM

Question: O=C1CN=C(c2ccccc2)c2cc(Cl)ccc2N1CC1CC1 [Prazepam] was tested. Which AC50 did it give?
Answer: > 50 µM

Question: For CN1C(=S)CN=C(c2ccccc2)c2cc(Cl)ccc21 [Sulazepam], which AC50 is on record?
Answer: 43.6 µM

Question: CC[C@]1(O)CC[C@H]2[C@@H]3CCC4=CCCC[C@@H]4[C@H]3CC[C@@]21C [Ethylestrenol] was tested. Which AC50 did it give?
Answer: 7.8 µM

Question: Which AC50 does the source give for COc1cc(C[C@H](C)N)c(OC)cc1C [(S)-(+)-2,5-Dimethoxy-4-methylamphetamine hydrochloride] here?
Answer: 49.7 µM

Question: For CN(C)CCc1c[nH]c2cccc(O)c12 [Psilocin], which AC50 is on record?
Answer: 91 µM

Question: Cc1nnc2n1-c1ccc(Cl)cc1C(c1ccccc1)=NC2 [Alprazolam] was tested. Which AC50 did it give?
Answer: 41.3 µM

Question: How did the AC50 turn out when Cc1cc2c3c(c1)C(c1ccccc1)=N[C@@H](NC(=O)c1ccncc1)C(=O)N3CC2 [CI-1018] was run?
Answer: 27.4 µM

Question: For C[C@]12CC[C@H]3[C@@H](CCC4=CC(=O)CC[C@@H]43)[C@@H]1CC[C@@H]2OC(=O)CCc1ccccc1 [Nandrolone phenpropionate], which AC50 is on record?
Answer: 19.5 µM

Question: For CN1C(=O)CN=C(c2ccccc2)c2cc(Cl)ccc21 [Diazepam], which AC50 is on record?
Answer: 49.5 µM
